From PubChem BioAssay AID1159580 (chemical genetic matrix, 2015)
Several values for one entry are separate records, joined by “and”; a condition that tells them apart may be missing. Equal values may be shown once. Out of some 5,500 compounds screened, about 2,000 (36%) were called active. Not shown: some 18% with an inconclusive outcome. No stated cut-off is given here; in the data, active means normalized growth mostly below about 0.91 (no sharp cut-off); inconclusive means no clear call, values can overlap the other calls; inactive means mostly above about 0.92. This is one part of the list.

Assay: chemical genetic growth profiling, strain panel (AID 1159580);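 further: tested at 20 µM; growth read once vehicle control cultures reached saturation at 30 °C; 1 = growth at the plate median or of vehicle wells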
Conditions: S. cerevisiae deletion strains, growth OD

Measured: normalized growth

NC(=O)c1ccc([N+](=O)[O-])cc1Cl
inactive: locus YAL013W, strain DEP1, stronger effect = lower value 0.983 | locus YAL021C, strain ccr4, stronger effect = lower value 0.97 | locus YAL026C, strain drs2, stronger effect = lower value 0.968 | locus YAL030W, strain snc1, stronger effect = lower value 0.997 | locus YBL061C, strain skt5, stronger effect = lower value 0.983 | locus YBR009C, strain hhf1, stronger effect = lower value 0.953 | locus YBR021W, strain FUR4, stronger effect = lower value 1.02 | locus YBR023C, strain chs3, stronger effect = lower value 0.985 | locus YBR171W, strain sec66, stronger effect = lower value 0.981 | locus YBR229C, strain ROT2, stronger effect = lower value 0.95 | locus YBR231C, strain swc5, stronger effect = lower value 1.01 | locus YBR279W, strain paf1, stronger effect = lower value 0.988 | locus YCL011C, strain gbp2, stronger effect = lower value 0.929 | locus YCL016C, strain dcc1, stronger effect = lower value 0.951 | locus YCL029C, strain bik1, stronger effect = lower value 0.977 | locus YCL069W, strain vba3, stronger effect = lower value 0.984 | locus YCR088W, strain abp1, stronger effect = lower value 0.994 | locus YDL005C, strain med2, stronger effect = lower value 0.985 | locus YDL035C, strain GPR1, stronger effect = lower value 0.98 | locus YDL040C, strain nat1, stronger effect = lower value 0.992 | locus YDL074C, strain BRE1, stronger effect = lower value 0.956 | locus YDL101C, strain DUN1, stronger effect = lower value 0.943 | locus YDL134C, strain PPH21, stronger effect = lower value 0.982 | locus YDL185W, strain tfp1, stronger effect = lower value 0.981 | locus YDL192W, strain arf1, stronger effect = lower value 0.982 | locus YDR001C, strain nth1, stronger effect = lower value 0.965 | locus YDR069C, strain doa4, stronger effect = lower value 0.971 | locus YDR101C, strain arx1, stronger effect = lower value 0.991 | locus YDR137W, strain rgp1, stronger effect = lower value 0.929 | locus YDR150W, strain NUM1, stronger effect = lower value 0.965 | locus YDR159W, strain sac3, stronger effect = lower value 0.931 | locus YDR162C, strain NBP2, stronger effect = lower value 0.945 | locus YDR195W, strain ref2 1.02 | locus YDR297W, strain sur2, stronger effect = lower value 0.978 | locus YDR318W, strain mcm21, stronger effect = lower value 0.995 | locus YDR334W, strain swr1, stronger effect = lower value 0.979 | locus YDR335W, strain msn5, stronger effect = lower value 0.981 | locus YDR388W, stronger effect = lower value 0.984 | locus YDR392W, strain spt3, stronger effect = lower value 0.942 | locus YDR502C, strain sam2, stronger effect = lower value 0.973 | locus YEL003W, strain gim4, stronger effect = lower value 1.01 | locus YEL037C, strain rad23, stronger effect = lower value 0.983 | locus YEL061C, strain CIN8 (second series), stronger effect = lower value 0.979 | locus YEL061C, strain CIN8, stronger effect = lower value 0.976 | locus YER015W, strain faa2, stronger effect = lower value 0.988 | locus YER016W, strain bim1, stronger effect = lower value 0.969 | locus YER110C, stronger effect = lower value 0.978 | locus YER111C, strain swi4, stronger effect = lower value 0.988 | locus YER155C, strain BEM2 (second series), stronger effect = lower value 1.05 | locus YER155C, strain BEM2, stronger effect = lower value 0.984 | locus YER167W, strain BCK2, stronger effect = lower value 0.978 | locus YFR010W, strain ubp6, stronger effect = lower value 0.975 | locus YGL078C, strain dbp3, stronger effect = lower value 0.965 | locus YGL086W, strain mad1, stronger effect = lower value 0.998 | locus YGL167C, strain pmr1, stronger effect = lower value 0.978 | locus YGL173C, strain kem1, stronger effect = lower value 0.99 | locus YGL227W, strain vid30, stronger effect = lower value 0.991 | locus YGL240W, strain doc1, stronger effect = lower value 0.995 | locus YGL248W, strain PDE1, stronger effect = lower value 0.973 | locus YGL253W, strain hxk2, stronger effect = lower value 0.971 | locus YGR078C, strain PAC10, stronger effect = lower value 0.979 | locus YGR135W, strain pre9, stronger effect = lower value 0.971 | locus YGR229C, strain SMI1, stronger effect = lower value 0.974 | locus YGR252W, strain gcn5, stronger effect = lower value 1 | locus YHR013C, strain ard1, stronger effect = lower value 0.936 | locus YHR027C, strain rpn1, stronger effect = lower value 0.968 | locus YHR030C, strain SLT2, stronger effect = lower value 0.985 and 0.977 | locus YHR079C, strain IRE1 (second series), stronger effect = lower value 0.977 | locus YHR079C, strain IRE1, stronger effect = lower value 0.974 | locus YHR094C, strain hxt1, stronger effect = lower value 0.989 | locus YHR129C, strain ARP1, stronger effect = lower value 0.997 | locus YHR142W, strain chs7, stronger effect = lower value 0.982 | locus YHR200W, strain rpn10, stronger effect = lower value 0.981 | locus YIL066C, strain RNR3, stronger effect = lower value 0.976 | locus YIL073C, strain SPO22, stronger effect = lower value 0.95 | locus YIL125W, strain kgd1, stronger effect = lower value 0.989 | locus YIR030C, strain dcg1, stronger effect = lower value 0.972 | locus YJL092W, strain hpr5, stronger effect = lower value 0.988 | locus YJL095W, strain BCK1 (second series), stronger effect = lower value 0.969 | locus YJL095W, strain BCK1, stronger effect = lower value 0.995 and 0.957 | locus YJL115W, strain asf1, stronger effect = lower value 0.986 | locus YJL129C, strain trk1, stronger effect = lower value 1.02 | locus YJL134W, strain LCB3, stronger effect = lower value 0.975 | locus YJL154C, strain vps35, stronger effect = lower value 0.98 | locus YJL164C, strain tpk1, stronger effect = lower value 0.933 | locus YJL166W, strain qcr8, stronger effect = lower value 1.01 | locus YJL168C, strain set2, stronger effect = lower value 0.982 | locus YJL187C, strain SWE1 (second series), stronger effect = lower value 0.972 | locus YJR043C, strain POL32, stronger effect = lower value 0.993 | locus YJR066W, strain TOR1, stronger effect = lower value 0.944 | locus YJR075W, strain HOC1, stronger effect = lower value 0.969
